A short description of the experiment: chemical genetic growth profiling, strain panel (AID 1159580).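 Note: tested at 20 µM; growth read once vehicle control cultures reached saturation at 30 °C; 1 = growth at the plate median or of vehicle wells; lower values mean less growth of the strain.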 Particulars: S. cerevisiae deletion strains, growth OD.
[1] abbreviates: locus YAL040C, strain CLN3, stronger effect = lower value.
The mark [2] stands for this setting: locus YCL061C, strain MRC1 (second series), stronger effect = lower value.
The mark [3] stands for this setting: locus YDR363W, strain ESC2, stronger effect = lower value.
[4] abbreviates: locus YER002W, strain NOP16, stronger effect = lower value.
The mark [5] stands for this setting: locus YNL175C, strain NOP13, stronger effect = lower value.
[6] abbreviates: locus YNL197C, strain WHI3, stronger effect = lower value.
The mark [7] stands for this setting: locus YNL224C, strain SQS1, stronger effect = lower value.
Where [8] appears, read: locus YOR083W, strain WHI5 (second series), stronger effect = lower value.
The mark [9] stands for this setting: locus YPL055C, strain LGE1, stronger effect = lower value.
[10] abbreviates: locus YPL241C, strain CIN2, stronger effect = lower value.
[11] abbreviates: locus YMR307W, strain GAS1, stronger effect = lower value.

The whole screen tested about 5,500 compounds, of which about 2,000 (36%) were called active. Roughly 18% stayed inconclusive and do not appear here. The list shows a part of the results. Unmarked numbers belong to inactive results. Cut-off read from the data, not from the text of the source: active = normalized growth mostly below about 0.91 (no sharp cut-off); inconclusive = no clear call, values can overlap the other calls; inactive = mostly above about 0.92.

Turning to `N#Cc1c(-c2ccccc2)no[n+]1[O-]`, the normalized growth (locus YAL013W, strain DEP1, stronger effect = lower value) was 0.942; the normalized growth under setting [1] is 0.674 (active); the normalized growth under setting [2] is 0.995; the normalized growth under setting [3] was 1; the normalized growth under setting [4] was 0.85 (active); the normalized growth (locus YNL153C, strain GIM3, stronger effect = lower value) was 0.515 (active). Moreover, the normalized growth is, setting by setting: under setting [5], 0.774 (active); under setting [6], 0.902; under setting [7], 0.926; under setting [8], 0.253 (active); under setting [9], 0.953; under setting [10], 1.

Take `Cc1ccc(O)c(N=Nc2ccccc2)n1`: the normalized growth is 0.96 under setting [1]; 0.934 (active) under setting [2]; 0.896 under setting [3]; 1.03 under setting [4]; 0.855 (active) (locus YJR075W, strain HOC1, stronger effect = lower value); 0.984 under setting [11]. Besides, the normalized growth is, setting by setting: under setting [5], 0.985; under setting [6], 0.977; under setting [7], 0.993; under setting [8], 0.738 (active); under setting [9], 0.425 (active).

Regarding `NC1CCN(c2cccc(Cl)n2)CC1`, the normalized growth under setting [1] is 1.01; the normalized growth under setting [2] was 1; the normalized growth (locus YDR150W, strain NUM1, stronger effect = lower value) is 1.01; the normalized growth under setting [3] was 1.01; the normalized growth under setting [4] is 0.991; the normalized growth (locus YGR078C, strain PAC10, stronger effect = lower value) was 1.01. Moreover, the normalized growth is, setting by setting: under setting [11], 1.02; (locus YNL128W, strain TEP1, stronger effect = lower value) 1.01; under setting [5], 0.991; under setting [6], 1; under setting [7], 1.01; (locus YNL322C, strain KRE1, stronger effect = lower value) 0.984. In addition, the normalized growth was 0.991 under setting [8] and 1 under setting [10].
